# Out of some 400,000 compounds screened, about 2,100 (0.53%) were called active. Roughly 14% stayed inconclusive and do not appear here. The rule behind the calls is not given here. The entries come from a sample that favours actives as a whole.
# Target: Ataxin-2 (Homo sapiens) (UniProt Q99700)
# Assay: qHTS for Inhibitors of ATXN expression.
# Format: functional
# Ataxin-2 (Homo sapiens), sequence (Q99700 whole entry): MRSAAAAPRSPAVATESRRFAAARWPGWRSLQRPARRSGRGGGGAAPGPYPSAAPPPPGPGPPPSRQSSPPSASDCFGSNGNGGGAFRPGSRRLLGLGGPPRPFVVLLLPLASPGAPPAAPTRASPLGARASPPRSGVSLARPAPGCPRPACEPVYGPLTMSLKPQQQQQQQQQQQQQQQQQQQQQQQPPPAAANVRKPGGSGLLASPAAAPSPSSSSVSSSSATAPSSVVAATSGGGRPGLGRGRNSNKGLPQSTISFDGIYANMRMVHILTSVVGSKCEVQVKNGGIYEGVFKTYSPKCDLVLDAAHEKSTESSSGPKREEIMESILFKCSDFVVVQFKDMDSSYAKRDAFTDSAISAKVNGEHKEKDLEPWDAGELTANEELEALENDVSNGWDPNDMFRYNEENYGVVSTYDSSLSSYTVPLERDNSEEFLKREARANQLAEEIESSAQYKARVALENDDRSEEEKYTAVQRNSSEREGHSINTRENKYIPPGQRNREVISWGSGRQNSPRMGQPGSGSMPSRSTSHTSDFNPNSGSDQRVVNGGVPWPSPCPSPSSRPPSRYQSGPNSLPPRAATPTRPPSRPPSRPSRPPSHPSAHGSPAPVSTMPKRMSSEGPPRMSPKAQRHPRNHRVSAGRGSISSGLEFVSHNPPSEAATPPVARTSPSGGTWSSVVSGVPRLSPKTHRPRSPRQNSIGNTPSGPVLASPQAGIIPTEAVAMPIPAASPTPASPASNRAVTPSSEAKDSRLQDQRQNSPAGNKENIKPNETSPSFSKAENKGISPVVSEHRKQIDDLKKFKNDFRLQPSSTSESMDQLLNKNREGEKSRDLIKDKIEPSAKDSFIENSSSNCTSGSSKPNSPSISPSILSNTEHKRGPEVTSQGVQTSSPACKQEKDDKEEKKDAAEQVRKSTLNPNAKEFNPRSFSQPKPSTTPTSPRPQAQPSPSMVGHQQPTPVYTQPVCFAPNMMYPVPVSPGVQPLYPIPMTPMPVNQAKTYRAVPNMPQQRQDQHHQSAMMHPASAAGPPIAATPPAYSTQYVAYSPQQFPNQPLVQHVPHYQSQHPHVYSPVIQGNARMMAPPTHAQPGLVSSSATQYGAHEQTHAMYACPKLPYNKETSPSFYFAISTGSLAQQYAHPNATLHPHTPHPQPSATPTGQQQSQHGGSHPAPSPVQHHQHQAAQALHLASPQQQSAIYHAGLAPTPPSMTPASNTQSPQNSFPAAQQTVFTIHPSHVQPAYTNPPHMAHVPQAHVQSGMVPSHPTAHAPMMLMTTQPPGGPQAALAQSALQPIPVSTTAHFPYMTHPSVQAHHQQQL
row,Compound,Potency
1,CC(=O)/N=c1\c(C#N)cc2c(=O)n3ccccc3nc2n1Cc1ccccc1,inactive
2,O=S(=O)(NCc1csc(-c2cccs2)n1)c1ccc(Cl)cc1,inactive
3,N#Cc1c(-c2ccccc2)cc(C2CC2)nc1SCC(=O)c1cccs1,inactive
4,CC(=O)Nc1ccc(S(=O)(=O)[N-]c2nc3ccccc3nc2-[n+]2ccc(NC(=O)c3ccc(F)cc3)cc2)cc1,inactive
5,COc1ccc(-c2ccc(/C=N/NC(=O)c3cccnc3)o2)c([N+](=O)[O-])c1,inactive
6,Cc1ccc2[nH]c(/C(C#N)=C/c3ccc(-c4ccccc4C(=O)O)o3)nc2c1,inactive
7,COC(=O)c1ccc(C(=O)OC)c(NC(=O)Cc2cccs2)c1,inactive
8,C[C@H]1CN([C@@H](C)CO)C(=O)Cc2cc(NC(=O)CCC(F)(F)F)ccc2O[C@H]1CN(C)Cc1ccc(-c2ccccc2)cc1,35.5 µM (active)
9,CCCCNc1nc2cccnc2s1,inactive
10,Cc1cc(N2CCN(C(=O)c3ccco3)CC2)n2nc(-c3cccc(Cl)c3)cc2n1,35.5 µM (active)
11,CCOC(=O)c1cc2c(=O)n3ccccc3nc2n(C(C)C)/c1=N/C(=O)c1c(-c2ccccc2Cl)noc1C,inactive
12,O=C1[C@H](Cc2ccccc2)NCC=CC[C@@H](c2ccc(Cl)cc2)N1Cc1ccccc1,35.5 µM (active)
13,CCOC(=O)c1cc2c(=O)n3ccccc3nc2n(Cc2ccco2)/c1=N\C(=O)c1c(F)cccc1Cl,inactive
14,CCCCNc1c(-c2ccc(OC)c(SC3CCCCC3)c2)nc2cnccn12,inactive
15,CCn1nc(C)c(/C=N/NC(=O)c2nc3nc(C)cc(C)n3n2)c1C,inactive
16,O=C(N=Nc1c(O)[nH]c2ccc(Br)cc12)c1ccccc1-n1cccc1,17.8 µM (active)
17,CCOC(=O)COc1nc(-c2ccco2)cc(-c2ccco2)c1C#N,inactive
18,COCCCn1c(=N)c(C(=O)NCc2cccnc2)cc2c(=O)n3cc(C)ccc3nc21,inactive
19,CC(C)OCCCn1c(NN)nc2ccccc2c1=O,inactive
20,COc1ccccc1NC(=O)/C=C/C(N)=O,39.8 µM (active)
21,COc1cccc(CNC(=O)CCS(=O)(=O)c2ccccc2Cl)c1,inactive
22,Cc1csc2ncc(C(=O)N3CCc4ccccc43)c(=O)n12,inactive
23,CCCCN1C=C(C(=O)OC)C(c2ccccc2Cl)C(C(=O)OC)=C1,inactive
24,CCOCCCNC(=O)CN1CCN(S(=O)(=O)c2ccc3c(c2)CCC3)CC1,inactive
25,C/C(=N\Nc1ccc([N+](=O)[O-])cc1)c1cc2ccccc2o1,inactive

row,Compound,Potency
1,COc1ccc(-c2cc(C(F)(F)F)n3ncc(C(=O)NCC4CCCO4)c3n2)cc1 (centres undefined),inactive
2,Cc1cc(C(=O)N/N=C/c2cccnc2)c2ccccc2n1,inactive
3,O=C1CSC(=S)N1N=Cc1cccc(OCc2ccccc2)c1,inactive
4,CCOC(=O)Nc1c2ccccc2nc2ccccc12,inactive
5,Nc1nc2nccc(-c3cccnc3)n2n1,inactive
6,CCn1c(/C=C/c2c[nH]c3ccccc23)nc2ccccc2c1=O,inactive
7,CCn1c(SCC(=O)Nc2cc(C)on2)nc2sc3c(c2c1=O)CCCC3,10 µM (active)
8,COc1ccccc1OCCCCN1CCCCC1,inactive
9,CC(C)(C)[S+]([O-])N1Cc2cc(C(=O)NCc3ccc4c(c3)OCO4)nc(-c3cccc(-c4cc5ccccc5o4)c3)c2[C@@H]1CCO (some centres undefined),31.6 µM (active)
10,Cc1c(O)ccc2c(CN3CCOCC3)cc(=O)oc12,inactive
11,CC[N+]1(C)CCC(O)(/C=C/c2ccccc2)C(C(=O)/C=C/c2ccccc2)C1 (centres undefined),10.6 µM (active)
12,COc1cc(/C=C2\COC/C(=C\c3ccc(O)c(OC)c3)C2=O)ccc1O,31.6 µM (active)
13,Brc1ccc(C2=CC(c3ccco3)n3nnnc3N2)cc1 (centres undefined),inactive
14,CCCC(=O)Nc1nc2c(s1)COc1ccccc1-2,inactive
15,COc1ccc2nc(N3CCCCC3)c(C#N)cc2c1,inactive
16,Nc1c(C(=O)NCc2ccc(Cl)cc2)sc2nc(-c3ccc(F)cc3)ccc12,inactive
17,CCN(CC)c1ccc(/C=N/NC(=S)NCc2ccc(OC)cc2)cc1,inactive
18,COc1ccc(Nc2ccc3c(c2)=NC2(CCCCC2)[N+]=3[O-])cc1,20 µM (active)
19,COc1ccccc1NS(=O)(=O)c1cccc(NC(=O)Nc2cccc(Cl)c2)c1,44.7 µM (active)
20,CCOC(=O)c1nc(Nc2ccccc2CC)c2ccccc2n1,inactive
21,C/C(CC(=O)Nc1cccc(C(F)(F)F)c1)=N\NC(=O)c1ccncc1,inactive
22,Cc1ccc(S(=O)(=O)N(CCCO)CC(O)CON=C2c3ccccc3-c3ccccc32)cc1 (centres undefined),20 µM (active)
23,COc1ccc(-c2nnc(SCc3cc(=O)c4cc(C)cc(C)c4[nH]3)n2C)cc1,17.8 µM (active)
24,O=C1Cc2ccccc2C(=O)N1Cc1cccc(Cl)c1,inactive
